Experimental findings from the supplement of paper PMC6555819 are described below.

In this assay the test system is VDR:RXRa (NR concentration 270 nM, RXRa partner concentration 90 nM). Briefly: PBM binding z-score (relative to random genomic background probes); higher = stronger binding; sequences stand for … in GC…GCGATTGACAGCGTAGAATGAAGG
On the procedure:
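Protein-binding microarray (Agilent 4x180K custom design, double-stranded 60-nt probes: 5' GC cap, 34-nt variable region, 24-nt constant primer region; full probe sequence given). Purified or IVT nuclear receptor:RXRα heterodimers (3:1 NR:RXRα, mostly 270:90 nM) or homodimers were incubated for 1 h in PBS with 2% milk and no ligand, then detected with Alexa488 antibodies. Fluorescence from o1-orientation probes (~5 replicates averaged) was converted to z-scores against 500 random hg19 background probes. Variable regions are seed direct-repeat (DR0–DR5) sites, all their single-nucleotide variants and half-site ablations.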
TCAGACAGGTGAAGGTAACTCCGGTACGCAGTCG yielded a PBM binding z-score of 0.726.
The value for AGTCAAAGTTCACTAGATAACGTAAGATTCAGCT was 3.5; that for GCTGTTAGGTCAACTGATGGTCAGCTAAAGCTCG was 2.01; that for ATCTCTAGGTAAAGAAAGTTCAGTGAATGCAAAT was 2.17.
The value for CGTGCTAGGTCAATGGTCAGCTAAAGCAGCTCGC was 0.97.
Sequence ACTACTAGTTGAGACGAGGGCAACCGATAGGTTG came in with a PBM binding z-score of 0.46.
The value for TCTTGTAGATCATCAGGAGGTTAAGAAAGATCGA was 0.351; that for ATTCAAAGTTCACTAGGTAACGTAAGATTCAGCT was 3.43; that for TCTCCGAGGACACGAAGGTCAGAGCTTTCCAGAG was 2.69.
The result for CCTGGTAGGTCAATGGTCAGCTAAAGCAGCTCGC reads 1.33; that for ATATGTAGGTTATCGGGTCATTCCGTTTGCGCAT, 3.86.
Sequence GCTTGTAGATCAAGGTTAAGAGAGACTAAGCTAA displayed a PBM binding z-score of -0.00778.
The value for ATCTTTAGGTAAAGTTCAGTGAAAGATCGATAGA was 1.7; that for CGTCCAAGATCAGCAGGTCAGTGAAAGCGACGTG was 0.173.
On to CAAACTAGGTCACCGGATGGTCAAAGTCCGCATG, for which the PBM binding z-score turned out to be 2.78.
The value for CCGACTGGGGCCAGGTTACCATAACGCACAGCCA was -0.248.
The value for TCATATAGGTAAACAGGTCAAAGTCCGTAAGTTA was 2.87.
With ATACCAAGGGGATCGTGAGGTCGTTGATACTAAC, the PBM binding z-score was 1.88.
In turn, GCTGTTAGTTGAAAGGGCAACCGAATGATTCTCG had a PBM binding z-score of 0.572.
The result for ACTATTAGTTGACTTAGGGCAACCCATACGACGC reads 0.512; that for CCTACTGGGCCAAAAACGTCATTGATGCCGATAA, -0.0711.
On to CCTTACGGGTCTCTGACAGGTTATAGCATTTGGA, for which the PBM binding z-score was -0.307.
With AGTCAAAGTTCCGGACGAGGTAACGTAAAGCACG, the PBM binding z-score is -0.357.
AGAACGAGGGCACCCTGAGTTGATAGCAGAGTAG showed a PBM binding z-score of 1.47.
Sequence ATCTCTAGTTAAAGTTCAGTGAAAGATCGATAGA had a PBM binding z-score of 1.64.
The value for AGAATGAGGTTCCCAAAGATCAGGGAAACGCTTG was -0.0526; that for CGTCCAAGGTCAATGCTAGGTCAATGAAAGCATT was 5.33; that for CGAACTAGGTCATTGAAAGGACAGTGAATAGTAA was 2.36.
Sequence TCTTGTAGATCAATAGAGGATAAGAAAGTGCGCT showed a PBM binding z-score of 0.432.
The value for ATCGCAAGGTCGAAGGTGAGTATACCCACCCGAA was 1.8; that for ATCTCTAGGTAAATATAGTTCAGTGAATGCAAAT was 1.44.
The sequence AGTCAAAGTTCAGGACGAGGTAACGTACAGCACG had a PBM binding z-score of 2.88.
The value for CCGACTGGGGTAAAGGTTACCATACTCAGTACGA was 1.18; that for ATCCAAAGGTCGACGAGGTGAGTATACACCGTTT was 5.23; that for AGAACGAGGGCGATGAGTTGATAGCACGGGTGGC was 3.12.
In turn, CTACCAAGGTGAACAACGTCGTTGATTACTATTC displayed a PBM binding z-score of 0.38.
The value for CCGACTGGGGCAGAAAGGTTACCACACCATCCGG was 1.15; that for GGAACGAGGGCACGTTGATAGCAGAGTTTGATGG was 0.909.
For the sequence GCTGCTAGGTCAGGTTGGTCAGCTGACGGGTACG, the PBM binding z-score was determined as 0.533.
The result for TCTAGCAGGCTAGAGGGTCACTCAAGAGGTACGG reads 1.38.
